Screens from PubChem.
Hits are enriched below; roughly 7.3% of the tested compounds scored in any of these assays.
Luc counter – counter-screen: inhibitors of Kinase-Glo firefly luciferase. Q27757. Kinase-Glo luciferase, ATP luminescence, 8 min. Potency, µM (doses to about 38.3 µM), without a hit: top-dose activity change, negative = inhibition, hits mostly inhibitors. 200,000 tested, 0.28% active. AID 1379; also: % is scaled to controls: 0 for no effect and ±100 for the full control effect; nearly all actives have a fitted effect of over 60% in size
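Light output from Kinase-Glo luciferase with luciferin and 10 uM ATP in 50 mM imidazole pH 7.2, KCl, MgCl2, Tween 20, BSA; compound pin-delivered, 8-min ambient incubation, then luminescence read.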
ELG1 genotox – genotoxicity induction in ELG1-luciferase HEK293T cells. 330,000 tested, 1.3% active. Potency, µM (series often up to 46 µM), for inactives: top-dose activity change, positive = activation, most hits filed as activators. HEK293T ELG1-luciferase reporter, luminescence, 16 h; also: % of control where 0% means no effect; nearly all actives have a fitted effect of over 60% in size
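Screening used a luciferase reporter fused to human ELG1 in HEK293T cells. Luminescence was read on a CCD plate imager after 16 hr exposure and 30 min ONE-Glo incubation.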
SMN2 splice up – enhancers of SMN2 splice variant expression; HEK293 SMN2-luciferase splicing reporter, luminescence, 30-36 h; Potency, µM (top dose mostly 46.1 µM), without a hit: top-dose activity change, positive = activation, actives largely listed as activators; 210,000 tested, 2.8% active; also: % of control where 0% means no effect; nearly all actives have a fitted effect of over 55% in size
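qHTS luciferase splicing reporter: luminescence rises when SMN2 exon 7 is included in transfected HEK293 cells. Compound exposure lasted 30-36 h at 37C, with 4.5 mM final sodium butyrate as control, followed by a ONE-Glo read.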
FLuc modulator – firefly luciferase modulation, counter-screen for miR-21 project | P08659 | purified FLuc, Km substrates, luminescence inhibition | Potency, µM (series often up to 57.5 µM), for inactives: at the highest dose activity change, negative = inhibition, actives largely listed as inhibitors | 360,000 tested, 6.9% active | AID 588342;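 also: plate controls were vehicle for no effect and reference inhibitor for full effect; nearly all actives have a fitted effect of over 55% in size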
Target sequence (P08659 whole entry, looked up): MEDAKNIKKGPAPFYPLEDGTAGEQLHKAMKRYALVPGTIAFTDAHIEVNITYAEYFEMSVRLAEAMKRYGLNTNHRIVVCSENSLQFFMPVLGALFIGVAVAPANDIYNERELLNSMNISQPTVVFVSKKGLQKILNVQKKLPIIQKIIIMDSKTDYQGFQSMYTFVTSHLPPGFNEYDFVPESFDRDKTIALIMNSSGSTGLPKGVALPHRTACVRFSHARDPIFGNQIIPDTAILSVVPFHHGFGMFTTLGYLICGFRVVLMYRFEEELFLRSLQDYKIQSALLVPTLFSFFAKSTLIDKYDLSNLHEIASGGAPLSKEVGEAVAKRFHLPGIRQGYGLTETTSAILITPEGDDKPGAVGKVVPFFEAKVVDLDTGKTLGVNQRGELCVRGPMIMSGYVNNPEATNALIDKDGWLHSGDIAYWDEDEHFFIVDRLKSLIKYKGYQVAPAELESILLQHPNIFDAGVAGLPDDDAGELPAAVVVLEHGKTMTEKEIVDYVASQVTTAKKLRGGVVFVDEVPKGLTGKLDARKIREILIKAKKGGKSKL
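Biochemical qHTS of compounds, final roughly 60 µM downward over six points, against 10 nM purified firefly luciferase using Km concentrations of substrates (10 uM D-luciferin, 10 uM ATP) in Tris acetate pH 7.5 buffer; luminescence output.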
Rab9 prom act – activators of Rab9 promoter. Potency, µM (top dose mostly 9.22 µM), for the others: at the top dose activation, negative = inhibition, usual class: activators. Huh7 Rab9 promoter-luciferase reporter, luminescence, 24 h. 320,000 tested, 2.8% active; also: % of control where 0% means no effect; nearly all actives have a fitted effect of over 60% in size
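Stable Rab9-luc Huh7, 1500 cells/well, 2 h settle; cmpd in DMSO, 24 h, 37 °C/5% CO2; luciferase reagent 10 min RT; luminescence.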
NPC1 prom act – activates the NPC1 promoter | Huh7 NPC1 promoter luciferase reporter, 24 h | Potency, µM (titrated, usually from 9.22 µM), for the others: top-dose activation, usual class: activators | 320,000 tested, 2.4% active; also: % of control where 0% means no effect; nearly all actives have a fitted effect of over 60% in size
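In 1536-well qHTS, Huh7 cells harboring an NPC1 promoter–luciferase construct received compound for 24 h; activation was quantified by luminescence following luciferase reagent addition.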
* = called active by the depositor; u = inconclusive; x = not tested or not shown; [ ] = remark or other dose. Calls follow the shape of the dose curve; as a rule, active = well fitted curve in the direction sought with a large enough effect; inconclusive = small, poorly fitted or top-dose-only effect, or another doubt; inactive = no such curve, though single readings can be large; an effect the other way counts as inactive or inconclusive. Potency is read from the fitted curve at half-maximal effect.

SMILES	Luc counter	ELG1 genotox	SMN2 splice up	FLuc modulator	Rab9 prom act	NPC1 prom act
NS(=O)(=O)c1ccc(NC(=O)COC(=O)COc2cccc(C(F)(F)F)c2)cc1	x	0%	x	13µM*	-4%	-7%
Cc1cc2nc([C@H](C)C(=O)c3ccc(Cl)cc3)c(=O)[nH]c2cc1C	-1%[7.66 µM]	x	3.5µM*	x	x	x
O=C(NCCc1ccc(F)cc1)c1ccc([N+](=O)[O-])cc1	4%	u	11µM*	15µM*	3.2µM*	2.5µM*
CCOC(=O)C1(Cc2cccc(OC)c2)CCN(Cc2cccnc2)CC1	-6%	u	x	5.4µM*	14%	-2%
COc1cc(/C=N/NS(=O)(=O)c2ccc(C)cc2)ccc1OCc1ccc(C(=O)O)cc1	x	u	x	0.024µM*	4.5µM*	0.79µM*
CCOc1cccc(C(=O)Nc2ccc3[nH]ncc3c2)c1	x	u	x	5.4µM*	2µM*	2.8µM*
CCOc1ccc(OCC)c(NS(=O)(=O)c2ccc3c(c2)CCCN3C(C)=O)c1	x	x	x	-6%	x	x
O=C(O)CCC(=O)Nc1cccc(C(=O)Nc2cccc(Cl)c2)c1	-3%	0%	-6%	u	-1%	-4%
O=C(Nc1cccc(Cl)c1)C1=Cc2cc(Cl)ccc2OC1	-3%	-6%	-4%	-20%	-9%	-5%
O=c1c(-c2nc3ccccc3s2)cccn1Cc1ccccc1	-5%	7.3µM*	u	2.7µM*	2.2µM*	1.8µM*
CCOC(=O)N1N=C(c2ccccc2)CC1(O)C(C)(F)F (centres undefined)	-1%	0%	8%	6%	-5%	-4%
CCOc1ccc(S(=O)(=O)N2CCN(c3cc(Cl)ccc3Cl)CC2)c2ccccc12	x	x	-21%	-6%	x	x
COc1ccccc1CNC(=O)CN1C(=O)COc2ccc(S(=O)(=O)N3CCC(C)CC3)cc21	x	x	-4%	-10%	x	x
O=C1c2ccccc2C(=O)N1/N=C/c1ccc(O)c(O)c1O	x	-7%	x	17µM*	-5%	-6%
CCCc1cc(=O)n2c(nc3ccccc32)[nH]1	-4%	u	u	17µM*	u	16%
Cc1ccc(CNC(=O)CSc2cc(C)[nH]c(=O)n2)cc1	x	x	x	-13%	x	x
COC(=O)N1C(C)=Cc2ccccc2C1CC(C)=O (centres undefined)	-1%	x	8%	x	x	x
O=C(Nc1cnc2ccccc2c1)c1cccc(-n2cnnn2)c1	-2%	10%	u	24µM*	4.5µM*	4µM*
Cc1ccc(NC(=O)c2ccc([N+](=O)[O-])cc2Cl)nc1	-4%	u	5µM*	12µM*	2.8µM*	2.5µM*
O=C(CSCc1ccc(Cl)cc1)Nc1cc([N+](=O)[O-])ccc1O	3%	-14%	-29%	-15%	0%	0%
CCOc1ccc(NC(=O)Cc2ccccc2)cc1	u	u	8.9µM*	21µM*	2.8µM*	3.5µM*
Cc1nc2c(c(C)nn2-c2ccccc2)c(C)c1CCC(=O)Nc1ccc(F)cc1	x	x	-29%	4%	x	x
O=C(NCCc1ccccc1)c1cccc([N+](=O)[O-])c1	1%	u	11µM*	u	30%	25%
CC(C)c1ccc(NC(=O)Nc2csc3c2CCCC3)cc1	x	x	-30%	4.8µM*	x	x
CC(C)CN=CC1=C(O)c2ccccc2C1=O	x	u	x	12µM*	1µM*	1.8µM*
SMILES	Luc counter	ELG1 genotox	SMN2 splice up	FLuc modulator	Rab9 prom act	NPC1 prom act
O=C(Nc1ccc2c(c1)OCCO2)c1ccc(Br)cc1	x	u	x	1.1µM*	1.3µM*	2.5µM*
COc1ccc(C(=O)N(Cc2sccc2C)C2CCS(=O)(=O)C2)cc1Cl (centres undefined)	x	x	-6%	3%	x	x
COc1ccc(-c2nnc(Nc3nc4c(OC)cccc4s3)o2)cc1	-2%	u	1%	5.4µM*	-9%	7%
Cc1ccc(Cn2c(C(=O)O)c(CNCc3ccc(OC(C)C)cc3)c3ccc(C)cc32)cc1	x	x	x	0%	x	x
COc1cc(/C=N/N2C(=O)c3ccccc3C2=O)ccc1O	-9%	0%	15%	12µM*	-2%	-1%
COC(=O)c1ccc(CSc2nnc(N)s2)cc1	1%	30%	7%	u	u	u
NC(=O)c1cnn(-c2cccc(Cl)c2)c1N	x	1%	x	6%	-1%	-5%
Cc1c(/C(O)=C2\C(=O)C(=O)N(CCN(C)C)C2c2ccco2)cnn1-c1ccccc1 (centres undefined)	1%	9.2µM*	-5%	27µM*	u	u
CCCN(Cc1cccs1)C(=O)Nc1cc(C)cc(C)c1	x	x	x	-11%	x	x
Cc1cccc(CC(=O)NCc2nc3cccnc3n2Cc2ccc(F)cc2)c1	x	x	x	-4%	x	x
COc1ccc(CNc2nc(-c3ccco3)nn2C(=O)CC(C)C)cc1	x	x	13µM*	x	x	x
CCOc1ccc(OCC)c(NS(=O)(=O)c2c(C(=O)N3CCC(C)CC3)c(C)n(C)c2C)c1	x	x	x	-2%	x	x
CC(/C=C/c1ccccc1)=N\NC(=O)c1ccc2c(c1)OCCO2	-1%	2%	-6%	u	-5%	-6%
COc1ccc(/C=C2\SC(=S)N(c3cccnc3)C2=O)cc1	x	4%	x	6%	3%	3%
CCc1ccc(OCCCC(=O)NCc2ccccc2)cc1	1%	2%	9%	-16%	0%	-2%
CC(=O)c1c(C)[nH]c(C(=O)NCCC2=CCCCC2)c1C	-1%	9.2µM*	u	12µM*	u	3.5µM*
CC(=O)Nc1nc(=O)c2ccccc2s1	-1%	0%	18%	-1%	3%	1%
Cc1ccc(NC(=O)c2cc(S(=O)(=O)NC3CCCCC3)ccc2F)cc1Cl	x	x	x	3%	x	x
Cc1ccc(OCC(=O)N/N=C\c2cccs2)c([N+](=O)[O-])c1	4%	9%	2%	12µM*	19%	14%
Cc1ccc(NC(=O)N2CCCC2)cc1Cl	-4%	10%	16%	-20%	28%	17%
CCOC(=O)CC1=C(C(=O)OCC)C(c2ccc(C)o2)C(C#N)=C(N)O1 (centres undefined)	0%	0%	2%	4%	2%	-3%
Cc1ccc(C(=O)Nc2nc(=O)n(C(=O)c3ccccc3C)s2)cc1	5%	17%	20%	15µM*	u	15%
O=C(Nc1ccc(NC(=O)c2ccco2)nc1)c1cccnc1	-1%	u	11µM*	11µM*	2µM*	2.2µM*
